40 compounds from ChEMBL document CHEMBL3988442, “University of Dundee, Small-Polar-MMV Screening Library” (2021) can be followed below.

Each structure is given as a SMILES string.

This test concerns the target AMP-activated protein kinase, AMPK (Homo sapiens) (UniProt P54646+O43741+P54619+Q9UGJ0+Q9Y478+Q13131+Q9UGI9). In words: AMP-dependent Kinase enzyme assay. An in vitro enzyme assay that detects ADP turnover that is directly proportional to AMPK activity. This uses naive AMPK that is activated during the assay with MK-8722. In kind it is functional. Further details: scale not given: direction of the effect not stated beside the values. The conditions noted are these: 30 µM.
In the case of `O=C(NCc1nc[nH]n1)c1cc(COc2ccccc2F)[nH]n1`, the Percent Effect was -3.43%. The same measure for `CN1CCOC(CNCC(=O)NCCC2=CCCCC2)C1` (stereo not given): -9.7%. The figure for `Nc1nccnc1C(=O)NC1CCCN(Cc2c(F)cccc2F)C1` (stereo not given) is 26.8%. As for `CN(CCC#N)C(=O)Cn1cnc2c(Br)cccc2c1=O`, the Percent Effect is 2.35%.

For `COc1ccc(F)cc1-c1ccccc1CC1CNCCNC1=O` (stereo not given), the Percent Effect worked out at 4.74%. In the case of `CCc1ccc2nc(C)cc(C(=O)NC[C@@H]3CCNC[C@H]3O)c2c1`, the Percent Effect was -4.5%. The figure for `Cc1nc(CN2CCCCC2Cn2cccn2)nc2ccccc12` (stereo not given) is 0.0601%; for `COc1ccccc1C(C)(C)NC(=O)Nc1ccc(F)c(C(N)=O)c1` it is -5.46%. `CSC1(CNC(=O)N(C)Cc2ccc(C)s2)CCOCC1`: the Percent Effect was -2.72%. For the compound `Cc1cccc(N2CCN(C(=O)CNCCn3cc(C)cn3)CC2)c1`, the Percent Effect is -4.92%. On to `CC(C)c1nnc2n1CCN(Cc1cc(Cl)c3c(c1)OCO3)C2`, for which the Percent Effect came out at 8.76%. `COCCN1CCC(NC(=O)C/C=C/c2ccc(C(C)C)cc2)CC1`: the Percent Effect is -8.07%. The same measure for `Cc1cc(N2CCC(n3cc(CN4CCSCC4)nn3)CC2)ccn1`: 2.21%; for `Cc1cc(F)ccc1N1CCCC(NC(=O)CCCn2ccnc2)C1` (stereo not given): 8.09%.

Regarding `NC(=O)C1CCN(C(=O)CCSCc2ccccc2)CC1`, the Percent Effect stood at 8.64%.

On to `CCc1nn(C)c(Cl)c1CN(CCOC)Cc1cnn(C)c1`, for which the Percent Effect came out at 5.81%. In the case of `CCOCc1ccc(NC(=O)N2CCOC3(CCC3)C2)cc1`, the Percent Effect was -2.16%. Consider `Cc1c(NCCO)cccc1OC1CCCC1`, for which the Percent Effect is -6.27%. Turning to `O=C(CCC1CCCN(C(=O)CCc2ccc(F)c(F)c2)C1)NC1CC1` (stereo not given), the Percent Effect came out at 5.21%.

Turning to `CCOC(=O)CC1(Nc2nc(C)nc3c2cnn3C)CCCCC1`, the Percent Effect turned out to be 14.9%. As to `NC(=O)c1cn[nH]c1NC(=O)c1ccc2c(c1)OCO2`, the Percent Effect is 5.07%. The same measure for `c1ccc(C2CN(C3CC3)CC3(CCN(Cc4cscn4)CC3)C2)cc1` (stereo not given): 4.81%; for `O=C(NCC1CCOC1)c1cc(-c2cccc(Cl)c2)[nH]n1` (stereo not given): 7.17%; for `Cc1nc(COC(=O)c2cccc3c2OCCO3)cs1`: 3.39%. The same measure for `CCOC(=O)C1(O)CCN(C(=O)Nc2cccc(CC)c2)CC1`: -6.62%; for `CC(NCc1cnc(N2CCN(C)CC2)nc1)c1ccc(F)cc1` (stereo not given): -1.25%; for `COCC(NC(=O)c1cc(NC(C)=O)ccc1Cl)c1ccccn1` (stereo not given): 1.62%. With `CCC(C)NC(=O)Nc1cccc(OCCCC#N)c1` (stereo not given), the Percent Effect was -4.6%. On to `Cn1ncc2c(NC3CCSC3)nc(-c3ccncc3)nc21` (stereo not given), for which the Percent Effect was 9.02%. Take `Cc1cc(C(=O)NC(C)Cc2cccc(Cl)c2)n(C)n1` (stereo not given): the Percent Effect came out at 10.6%. The figure for `COC(=O)c1ccc(Cn2cccc(C(F)(F)F)c2=O)s1` is 3.31%.

On to `COc1ccc(CN2CC(n3cccn3)C2)cc1F`, for which the Percent Effect is -6.94%. The figure for `COc1ccccc1C(C)(C)NC(=O)c1ccc(F)c(NC(C)=O)c1` is -4.2%; for `CCc1nc(N)nc(NCCC(=O)N2CCCC2)c1C` it is 4.47%; for `Cc1n[nH]c(C)c1CCc1ccc(S(C)(=O)=O)cc1` it is 0.986%.

As for `Cc1nccc(CNC(=O)NC(c2ncc(C)s2)C2CC2)n1` (stereo not given), the Percent Effect came out at 0.262%. As to `CC(C)(C)NC(=O)c1cnc2n1CCCC2`, the Percent Effect is 0.336%. With `CS(=O)(=O)c1ccc(Cl)c(NC(=O)NCCC2=CCCCC2)c1`, the Percent Effect came out at 3.49%.

Regarding `COc1ccc(Cl)cc1CN(CC(N)=O)C(C)C`, the Percent Effect was -4.14%. Consider `O=C1NC(C(=O)NCc2cccnc2Oc2ccc(F)c(F)c2)CO1` (stereo not given), for which the Percent Effect stood at 0.367%.
